# Screening data deposited in PubChem by Johns Hopkins Ion Channel Center.
# CHT inh: inhibitors of human choline transporter CHT. High affinity choline transporter 1 (Homo sapiens), Q9GZV3. B-score at 10 µM. CHT-expressing cells, membrane potential dye, choline response; hits give low values. AID 488975, 2010. 0.86% of 310,000 active;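 active = B-score over 3 SD under the library average, and starting fluorescence ratio not unusually high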;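 also: choline stimulus applied at its EC90 after an EC20 pre-addition; B-score computed on integrated fluorescence ratio after choline addition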
# Target sequence (Q9GZV3 whole entry, looked up): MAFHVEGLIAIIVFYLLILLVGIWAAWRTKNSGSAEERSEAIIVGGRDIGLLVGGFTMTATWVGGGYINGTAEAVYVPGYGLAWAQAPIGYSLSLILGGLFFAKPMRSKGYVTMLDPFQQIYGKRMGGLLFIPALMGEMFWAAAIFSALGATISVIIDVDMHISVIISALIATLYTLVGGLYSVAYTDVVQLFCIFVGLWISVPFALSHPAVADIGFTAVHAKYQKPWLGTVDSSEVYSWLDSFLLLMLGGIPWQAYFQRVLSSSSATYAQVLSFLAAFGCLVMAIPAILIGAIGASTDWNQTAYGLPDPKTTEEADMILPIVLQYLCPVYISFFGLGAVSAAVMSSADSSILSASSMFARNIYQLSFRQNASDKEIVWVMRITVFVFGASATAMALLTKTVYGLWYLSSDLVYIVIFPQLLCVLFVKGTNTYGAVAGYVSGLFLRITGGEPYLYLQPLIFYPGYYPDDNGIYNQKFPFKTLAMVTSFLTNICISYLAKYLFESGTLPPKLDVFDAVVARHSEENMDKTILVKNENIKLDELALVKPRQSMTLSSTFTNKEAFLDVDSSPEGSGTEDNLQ
# CHT PAM: CHT positive allosteric modulators, primary screen, cell-based, membrane potential dye, choline EC20; CHT-expressing cells; hits give high values; LV-AA mutant CHT in HEK293 cells; B-score at 10 µM; 0.49% of 310,000 active;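 active = initial fluorescence not abnormally high and integrated response B-score, plate-corrected, over 3 SD above library mean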
# ANO1 block: TMEM16A chloride channel inhibitors, primary screen, cell-based, HTS; Anoctamin-1 (Mus musculus), Q8BHY3; HEK293 TMEM16A/YFP iodide influx fluorescence, ionomycin; normalized B-score (activity score, 25-100; higher = stronger inhibition) at 10 µM; 1.2% of 310,000 active; AID 588511, 2011;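 active = ratio plate-corrected score three or more library SD toward inhibition, starting fluorescence score within five deviations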;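 also: score derived from kinetic fluorescence span divided by baseline fluorescence per well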
# TMEM16A act: TMEM16A chloride channel activators or potentiators, primary screen, cell-based, HTS | Anoctamin-1 (Mus musculus), Q8BHY3 | HEK293 TMEM16A/YFP-H148Q/I152L, iodide quench fluorescence; hits give low values | B-score at 10 µM | 0.3% of 340,000 active | AID 623877, 2012;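 active = fluorescence-ratio B-score plate-corrected deviation score at least 3 library SD below zero, with starting fluorescence score within 5 deviations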;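 also: channel opened by trigger with iodide after compound preincubation; score built on the fluorescence ratio of max minus min over baseline; more negative score means more quench and so TMEM16A activation or potentiation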
# CHT activ conf: CHT activators, confirmation, cell-based, membrane potential dye, duplicate; shares compounds with CHT PAM; CHT-expressing cells, membrane potential dye fluorescence (FDSS); % of choline EC20–EC90 response window; HEK293 expressing CHT LV-AA mutant; choline added at its EC20; activation, % at 10 µM; 91% of 2,500 active; AID 504833, 2011;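 active = primary screen active, with duplicate mean activation above negative control mean plus 3 SD, cut at about 11% in these data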
# HEK293 MP dye: membrane potential response in parental HEK293 cells, counter-screen for CHT activator project, cell-based, membrane potential dye; membrane potential dye fluorescence (FDSS); measured after EC20 choline addition; AID 623908, 2012; 62% of 2,500 active; ratio readout change at 10 µM, hits read low; shares compounds with CHT PAM;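 active = duplicate-averaged ratio beyond 3 SD from buffer wells, up or down, though filed actives are nearly all decreases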
# TMEM16A reconf: TMEM16A chloride channel inhibitors, confirmation, cell-based, re-confirmation; shares compounds with ANO1 block; HEK293 TMEM16A/YFP-H148Q, iodide quench fluorescence; ionomycin added to raise cell calcium; inhibition, % at 10 µM; 39% of 2,300 active;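 active = mean duplicate percent inhibition, scaled so buffer wells are 0 and the reference blocker 100, over three buffer SD above buffer mean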
# HEK293 Ca mobil: calcium mobilization in TMEM16A/YFP HEK293 cells, confirmation, counter-screen for TMEM16A inhibitor project; shares compounds with ANO1 block; Fluo4 calcium mobilization; calcium response (% of ionomycin), % at 10 µM; 2% of 2,300 active; AID 652231, 2013;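 active = duplicate-averaged calcium signal over 20% of the ionomycin maximum, relative to buffer baseline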;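 also: each well's signal is peak minus trough fluorescence divided by its pre-addition baseline; 0% = buffer wells and 100% = ionomycin wells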
# YFP-HEK293 quench: iodide YFP quench changes in parental YFP-HEK293, counter-screen for TMEM16A inhibitor project, cell-based | 2,300 tested, under 10 active | YFP ratio F(max-min)/F0 at 10 µM | AID 652233, 2013 | shares compounds with ANO1 block | ionomycin;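 active = yellow fluorescent protein signal ratio exceeding the buffer control mean by over 5 SD of those controls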;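 also: ratio is mean of duplicate wells from kinetic YFP trace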
# ClC-1 inh: ClC-1 chloride channel inhibition, selectivity assay for TMEM16A inhibitor project, cell-based, voltage-dependent ClC-1; shares compounds with ANO1 block; CHO ClC-1-YFP, iodide influx fluorescence quench; iodide control reads 0, buffer control 100; ratio percent, % at 10 µM; 2,300 tested, under 10 active;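 active = duplicate-mean ratio percent above the mean of iodide-only control wells, which defines zero, plus 5 of their SD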;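 also: higher percent means stronger block of ClC-1 iodide influx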
# The depositor's hits bear a star; i = inactive; . = no result given. An excerpt weighted towards active compounds, which were near 2.3% of everything screened.
SMILES,CHT inh,CHT PAM,ANO1 block,TMEM16A act,CHT activ conf,HEK293 MP dye,others
O=c1[nH]c(=S)n(CCC2=CCCCC2)c(O)c1C=NC1CCN(Cc2ccccc2)CC1,i,i,100*,i,.,.,TMEM16A reconf=i;HEK293 Ca mobil=i;YFP-HEK293 quench=-1.2;ClC-1 inh=-16
C[n+]1c(-c2ccccc2)cc(-c2ccc(Cl)cc2)cc1-c1ccccc1,i,7.2*,i,i,30*,-29*,
O=[N+]([O-])c1ccc(N2CCNCC2)cc1NCC1CCCO1 (stereo unspecified),i,9*,i,i,56*,-66*,
COc1cccc(N(C(C)=O)C2=NCCCS2)c1,i,i,i,i,.,.,
CN1CCN(c2nc(N(C)C)oc(=O)c2C#N)CC1,i,i,i,i,54*,-47*,
CN1C(=O)NC(=O)C(N=Nc2ccc(Cl)cc2)C1=O (stereo unspecified),.,.,.,i,.,.,
Oc1cc(Cl)ccc1Oc1ccc(Cl)cc1Cl,-5*,i,100*,i,.,.,TMEM16A reconf=70%*;HEK293 Ca mobil=i;YFP-HEK293 quench=-0.96;ClC-1 inh=-19
CNc1cc(N2CCNCC2)ccc1[N+](=O)[O-],i,i,i,i,39*,-49*,
CN(C)c1ccc(/C=C/c2cc[n+](C)c3ccccc23)cc1,.,.,.,i,.,.,
COC(=O)C1=C(c2cc3ccccc3s2)C[C@@H]2CC[C@H]1N2C(=O)NCCNC(C)=O,i,i,i,i,.,.,
O=[N+]([O-])c1ccc(C[n+]2c(-c3ccccc3)cc(-c3ccccc3)cc2-c2ccccc2)cc1,i,i,i,i,49*,-47*,
CCc1ccc2nc(N3CCC(C(=O)N4CCC5(CC4)OCCO5)CC3)sc2c1,i,i,100*,i,.,.,TMEM16A reconf=i;HEK293 Ca mobil=21%*;YFP-HEK293 quench=-1.1;ClC-1 inh=6
O=[N+]([O-])c1ccc(N2CCCNCC2)c2ncccc12,i,9.3*,i,i,48*,-89*,
O=[N+]([O-])c1ccc(CN2CC=C(c3ccccc3)CC2)cc1,i,i,i,i,.,.,
Oc1ccc(-[n+]2c(-c3ccccc3)cc(-c3ccccc3)cc2-c2ccccc2)cc1,i,9.8*,i,i,80*,-26*,
COc1ccc(NC(=O)c2cc([N+](=O)[O-])ccc2N2CCNCC2)cc1,i,i,i,i,54*,-59*,
C=CCn1c(O)c(C=Nc2ccc(N(CC)CC)cc2)c(=O)[nH]c1=O,i,i,i,i,.,.,
O=C(COc1ccc(Cl)cc1)N1CCN(Cc2ccccc2)CC1,i,i,i,i,.,.,
COc1cc(/C=C/c2nc3ccccc3c(=O)n2-c2ccccc2O)ccc1O,i,i,i,i,.,.,
O=C(c1ccco1)c1cn(Cc2ccccc2)c2ccccc12,i,7.4*,i,i,23*,i,
COc1cccc(NC(=O)[C@@H](NC(=O)N2C[C@H]3C[C@@H](C2)c2cccc(=O)n2C3)C(C)C)c1,i,i,i,i,.,.,
O=[N+]([O-])c1cc(Cl)c(O)c(-[n+]2c(-c3ccccc3)cc(-c3ccccc3)cc2-c2ccccc2)c1,i,i,i,i,.,.,
CCN(CC)c1ccc(N=Cc2c(O)n(-c3ccc(Cl)cc3)c(=O)[nH]c2=O)cc1,i,i,i,i,.,.,TMEM16A reconf=i;HEK293 Ca mobil=i;YFP-HEK293 quench=-0.85;ClC-1 inh=10
Cc1sc2ccccc2c1CC1=NCCN1,i,7.8*,i,i,46*,-50*,
O=[N+]([O-])c1ccc(N2CCCCCC2)c2ncccc12,i,i,25*,i,.,.,TMEM16A reconf=i;HEK293 Ca mobil=i;YFP-HEK293 quench=-0.88;ClC-1 inh=1
SMILES,CHT inh,CHT PAM,ANO1 block,TMEM16A act,CHT activ conf,HEK293 MP dye,others
c1cc(CNCCc2ccc3c(c2)OCO3)ccn1,i,i,i,i,.,.,
CCN1CC2([N+](=O)[O-])CC=C(Cl)C([N+](=O)[O-])(C1)C2 (stereo unspecified),i,i,i,i,.,.,
CCC1(NS(=O)(=O)c2ccc(N)cc2)C(=O)N(C)C(=O)N(C)C1=O,.,.,.,i,.,.,
C[N+]1(CCC(C(N)=O)(c2ccccc2)c2ccccc2)CCCCC1,i,i,i,.,.,.,
Cc1ccc(-c2nc(N3CCOCC3)s[n+]2-c2ccccc2)cc1,i,6.7*,i,i,55*,i,
O=[N+]([O-])c1ccc(N2CCCC2)cc1N/N=C1\CN2CCC1CC2,i,6.5*,i,i,55*,-73*,
O=[N+]([O-])c1ccccc1CCl,.,.,.,i,.,.,
CC(C)(C)c1nc(N2CCN(C(=O)c3ccco3)CC2)c2nnn(Cc3ccccc3Cl)c2n1,i,i,i,i,.,.,
Clc1ccc(CCNCc2ccncc2)c(Cl)c1,i,i,25*,i,.,.,TMEM16A reconf=i;HEK293 Ca mobil=i;YFP-HEK293 quench=-1.2;ClC-1 inh=-6
CCOC(=O)C1SC2(C(F)(F)F)CC1(O)c1c(C)cc(C)nc1O2 (stereo unspecified),i,i,25*,i,.,.,TMEM16A reconf=i;HEK293 Ca mobil=i;YFP-HEK293 quench=-0.95;ClC-1 inh=-2
C(#CCN1CCOCC1)COCC#Cc1ccccc1,i,i,i,i,.,.,
CN1CCc2c([nH]c3ccccc23)C1,i,i,i,i,.,.,
COc1ccc(-n2nc(C(=O)NCC(=O)N3CCC4(CC3)OCCO4)c3ccccc3c2=O)cc1Cl,i,i,i,i,.,.,
Cc1ccc(-n2c(O)c(C=NCCCn3ccnc3)c(=O)[nH]c2=O)cc1,i,i,i,i,.,.,
